Assay outcomes from PubChem.
ERK EGF block: blocks ERK signaling stimulated by EGF. Potency, µM (highest dose often 11.5 µM), for the others: at the top dose activity change, negative = inhibition, usual class: inhibitors. 130,000 tested, 0.41% active. HEK293-V1b, EGF-stimulated phospho-ERK AlphaScreen; active = well fitted inhibition curve with a large enough effect;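 note: plate controls were stimulated vehicle wells for no effect and unstimulated vehicle basal for full effect; nearly all actives have a fitted effect of over 55% in size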
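Homogeneous cell-based phospho-ERK assay: HEK293/V1b cells in 1% FBS, compound 30 min then EGF 5 min, AlphaScreen luminescence. Activity normalized between DMSO and 25 nM EGF controls; AC50 from Hill modelling.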
* = called active by the depositor; [ ] = another dose, or the depositor's remark. Many of the other results were omitted from the sample, so hits are more common in it than they were. Potency is the fitted concentration of half-maximal effect.

SMILES	ERK EGF block
C=C(C)CN1CC[C@@]23c4c5ccc(O)c4O[C@H]2c2[nH]c4ccccc4c2C[C@]3(O)[C@@H]1C5	-12.3%
N#CC(C#N)=NNc1ccc(OC(F)(F)F)cc1	-7.5%
C[C@@H]1O[C@H](O[C@H]2C[C@@H](O)[C@@]3(CO)[C@H]4[C@@H](O)C[C@]5(C)[C@@H](C6=CC(=O)OC6)CC[C@]5(O)[C@H]4CC[C@]3(O)C2)[C@@H](O)[C@H](O)[C@@H]1O	-7.0%[25.7 µM]
CN1C2CCC1/C(=C/c1ccccn1)C(=O)/C2=C\c1ccccn1	14.1µM*
CC[C@@H](CO)NC(=O)[C@H]1C=C2c3cccc4c3c(cn4C)C[C@H]2N(C)C1	6.0%
Cc1ccccc1-n1c(/C=C/c2ccccn2)nc2ccccc2c1=O	-9.0%[57.5 µM]
CC(C)[C@]1(NC(=O)[C@@H]2C=C3c4cccc5[nH]cc(c45)C[C@H]3N(C)C2)O[C@@]2(O)C3CCCN3C(=O)[C@H](Cc3ccccc3)N2C1=O (stereo partly drawn)	-13.8%
CCN(CC)c1ncnc2c1ncn2[C@@H]1O[C@@H](COP(=O)(O)OP(=O)(O)C(Br)(Br)P(=O)(O)O)[C@H](O)[C@H]1O	8.1%
CC[C@@H]1CN2CCc3cc(OC)c(OC)cc3[C@H]2C[C@@H]1C[C@@H]1NCCc2cc(O)c(OC)cc21	2.0%[25.7 µM]
CN(C)c1ccc(C=C2C(=O)NC(=S)NC2=O)cc1[N+](=O)[O-]	4.1%
Cc1cc(C=C2C(=O)NC(=S)NC2=O)c(C)n1-c1ccc2c(c1)OCO2	4.2%
CC(=O)OC1C[C@@]2(C)C(c3ccoc3)C[C@H]3O[C@@]32[C@@]2(C)C(=O)C(O)=C3C(C)(C)C(=O)C=C[C@]3(C)C12 (stereo partly drawn)	19.4%
CC(=O)O.CC(=O)O.[Cd]	21.8%
Cc1ccsc1C(=O)C1CCCN(Cc2ccccc2O)C1 (stereo not drawn)	-4.6%
O=C1NC(=S)NC(=O)C1=Cc1cccc2cc3ccccc3cc12	28.2µM*
CN(C)C1C(=O)C(C(N)=O)=C(O)[C@@]2(O)C(=O)C3=C(O)c4c(O)cccc4[C@@](C)(O)C3[C@H](O)C12 (stereo partly drawn)	11.0%
C[C@H](CCC(=O)O)[C@H]1CC[C@@H]2[C@H]3CC[C@H]4C[C@@H](O)CC[C@@]4(C)[C@H]3CC[C@]21C	6.3%[25.7 µM]
ClC1=C(Cl)C(Cl)=C(Cl)C1=C/C=C/c1ccccc1	11.2µM*
Oc1ccc2c3c1O[C@H]1c4[nH]c5ccccc5c4C[C@@]4(O)C(C2)N(CC2CC2)CCC314 (stereo partly drawn)	15.6%
C=C(C)CN1CC[C@]23c4c5ccc(O)c4O[C@H]2c2[nH]c4ccccc4c2C[C@@]3(O)C1C5	15.8µM*
COC[C@H]1OC(=O)c2coc3c2[C@@]1(C)C1=C(C3=O)[C@H]2CCC(=O)[C@@]2(C)C[C@H]1OC(C)=O	-4.4%
CCCCCC[C@H]1C(=O)O[C@H](C)[C@H](NC(=O)c2cccc(NC=O)c2O)C(=O)O[C@@H](C)[C@@H]1OC(=O)CC(C)C	-24.7%
CC(=O)O[C@@H]1C[C@@]2(C)C(c3ccoc3)C[C@H]3O[C@]32[C@]2(C)C(=O)C(O)=C3C(C)(C)C(=O)C=C[C@]3(C)C12 (stereo partly drawn)	-14.7%
Cc1ccsc1C(=O)C1CCCN(Cc2cnc(N(C)C)s2)C1 (stereo not drawn)	-2.0%
c1ccc(N2CC3(CCNCC3)C2)nc1	1.1%
SMILES	ERK EGF block
Cc1ccsc1C(=O)C1CCCN(Cc2sc(N(C)C)nc2Cl)C1 (stereo not drawn)	20µM*
O=C(Cc1ccc(Cl)c(Cl)c1)N1CCCC[C@H]1CN1CCCC1	-8.8%
COC1C(O)C(C)O[C@H](OC2CC[C@@]3(C=O)C4CC[C@]5(C)C(C6=CC(=O)OC6)CC[C@@]5(O)C4CC[C@@H]3C2)C1O (stereo partly drawn)	7.2%
O=C(O)[C@@H]1CSC(c2cccnc2)N1 (stereo partly drawn)	-8.9%
CC(C)c1ccc2c(c1O)CCC1C3=C(CC[C@]21C)C(=O)OC3 (stereo partly drawn)	19.8%
C[n+]1c(-c2ccccc2)cc(-c2ccc(Cl)cc2)cc1-c1ccccc1	4.6%
CC(C)CN1CC[C@@]2(CCCN(C(=O)Oc3ccccc3)C2)C1	-1.3%
O=C1C(Cl)=C(Cl)C(=O)C(Cl)=C1Cl	10µM*
CCN1C[C@]2(C)CC[C@H](OC)[C@@]34[C@H]1C1(OCO[C@@]15C[C@H](OC)C1C[C@]3(O)C5[C@H]1OC)[C@@H](O)[C@H]24	10.6%
C#CCN1C(C)=C(C(=O)CCO)[C@@H](c2cccc(-n3oo3)c2)C(C(=O)OC)=C1C	-9.3%
c1ccc(-c2cc(-c3ccccc3)[n+](-c3ccccc3)c(-c3ccccc3)c2)cc1	22.4µM*
COC(=O)C1(C)C=C2C(=C(C)C(=O)C2C)CN1 (stereo not drawn)	3.4%
CC1=C(O)C(=O)[C@H]2O[C@@H]2C1=O	-2.9%
CCOP(=S)(OCC)SCn1c(=O)oc2cc(Cl)ccc21	26.1%
OCC[n+]1c2ccccc2nc2ccc(N3CCOCC3)cc21	14.1µM*
